# Data reported in PubChem BioAssay (NCATS).
# Values joined by “and” are separate entries in the source; they are usually repeats but may differ in a detail not shown here. Equal entries are not always repeated. Inconclusive results are not listed. Where a call stands in place of a potency, no number is given. More than one record can exist for a structure, and the calls need not agree. Active and inactive are the calls of the source. Unless noted, the call rests on the fitted dose curve; in most records, active means well fitted curve in the direction sought with a large enough effect; inconclusive means small, poorly fitted or top-dose-only effect, or another doubt; inactive means no such curve, though single readings can be large; an effect the other way counts as inactive or inconclusive.
# Tests used:
# [1] = target: Glucocorticoid receptor (Homo sapiens) (UniProt P04150); test: GR-GFP Redistribution (AID 450;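 active means compounds whose dose series gives a full or clear partial fitted curve of increased nuclear translocation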; further: potency means the concentration at half of the fitted maximal effect); settings: U2OS GR-GFP nuclear translocation, laser cytometry, 2 h
# [2] = target: Glucocorticoid receptor (Homo sapiens) (UniProt P04150); test: GR-EFC Redistribution (AID 451; calls by dose curve; further: potency means the concentration at half of the fitted maximal effect); settings: CHO-K1 GR-EFC translocation, beta-gal luminescence, 2 h
# Outline: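 CHO-K1 cells stably expressing nuclear-localized β-gal enzyme acceptor and GR fused C-terminally to the enzyme donor fragment; ligand-driven nuclear translocation restores β-gal by complementation. Compounds titrated up to 46 uM final, 2 h at 37 °C; luminescence read.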
# [3] = target: DNA dC->dU-editing enzyme APOBEC-3G (Homo sapiens) (UniProt Q9HC16); test: qHTS for inhibitors of Vif-A3G interactions: Validation (AID 588379); further: potency means the concentration at half of the fitted maximal effect
# Outline: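 Yellow fluorescence (Ex 488, Em 500-530) of Vif-coexpressing HeLa A3G-eYFP cells, scanned by Acumen cytometer, reports blocked A3G degradation. Cells plated at 700/well overnight at 37 deg C before compound addition, then a further overnight compound incubation at 37 deg C.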
# [4] = system: Zika virus NS2B-NS3 protease; test: Primary screen GU AMC qHTS for Zika virus inhibitors (AID 1347154); further: nearly all actives have a fitted effect of over 70% in size
# Outline: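 Unlinked Zika NS2B hydrophilic domain/NS3 protease domain noncovalent complex (25 nM final) in 10 mM Tris-HCl pH 8.0, 0.01% Tween 20, with AMC peptide substrate. Fluorescence (ex 340, em 450 nm) change over 15 min, room temperature; percent inhibition fitted to 4-parameter Hill equation.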
# [5] = Primary qHTS for small molecule stabilizers of the endoplasmic reticulum resident proteome: Secreted ER Calcium Modulated Protein (SERCaMP) assay (AID 1508630)
# Outline: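 The SH-SY5Y reporter protocol was run at 3 concentrations up to 38.3 uM (primary) or 11 concentrations (follow-up): 16 h compound, 100 nM thapsigargin for 4 h, then extracellular luciferase luminescence.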
# [6] = qHTS Assay for Lipid Storage Modulators (AID 1519; calls by dose curve); settings: Drosophila S3 cells, BODIPY lipid droplet/cell ratio, laser cytometry, cells loaded with oleic acid
# Outline: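 Cells seeded at 5,000 per well were treated with compounds over a concentration series and loaded with oleic acid (400 uM, as added). Lipid droplet fluorescence (488 nm excitation, 500-530 nm channel) was read by laser-scanning cytometry and normalized to 20 uM Triacsin C.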
# [7] = target: Ubiquitin carboxyl-terminal hydrolase 1 (Homo sapiens) (UniProt O94782); test: Inhibitors of USP1/UAF1: Pilot qHTS (AID 504865);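 further: rhodamine fluorescence freed from ubiquitin-rhodamine substrate followed over time; top concentration of the series differs between compounds; nearly all actives have a fitted effect of over 35% in size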
# Outline: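 In 50mM HEPES pH 7.8 containing 0.5mM EDTA, 1mM TCEP, 0.1 mg/ml BSA and 0.01% Tween-20, 1nM USP1/UAF1 is exposed to compound for 15 min, then Ub-Rho (150nM final) is added and fluorescence is read over time.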
# [8] = AP1 Signaling Pathway (AID 357; active means well fitted curve in either direction with a large enough effect, not every such curve was filed as active;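 further: ME-180 reporter cells stimulated with EGF at its EC50 level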)
# Outline: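 Titration-series screen for positive or negative modulators of EC50 EGF-induced signaling in ME-180 cells carrying an AP-1-driven beta-lactamase reporter. After 5 hours at 37 degrees Celsius, CCF4 460nm/530nm emission ratio gave %Activity; AC50 values derived.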
# [9] = target: Cytochrome P450 1A2 (Homo sapiens) (UniProt P05177); test: p450-cyp1a2 (AID 410; calls by dose curve; further: potency means the concentration at half of the fitted maximal effect)
# Outline: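 Luminescent demethylation readout: Luciferin-ME (100uM, equal to Km) turned over by 20nM CYP1A2 for 60 min at room temperature after NADPH regeneration addition, following 10 min compound preincubation. Normalization used 57 uM furafylline as full inhibition.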
# [10] = NFAT Signaling Pathway (AID 444; active means well fitted curve in either direction with a large enough effect, not every such curve was filed as active;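 further: carbachol stimulus at about its EC50 of 1 µM final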); settings: Jurkat NFAT-bla M1, carbachol, beta-lactamase ratio, 5 h
# Outline: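 Jurkat cells carrying an NFAT-driven β-lactamase reporter and co-transfected muscarinic M1 receptor were treated with compound plus carbachol (1 uM final, an EC50 level) for 5 h at 37 °C. CCF4 loading followed for 1 h at RT; 460/530 nm ratio gave %activity.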
# [11] = Stat Signaling Pathway (AID 446; active means well fitted curve in either direction with a large enough effect, not every such curve was filed as active;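 further: ME-180 cervical cancer cells given 40 pM IL-6 alongside compound; SIE-controlled beta-lactamase reporter measured as 460/530 nm FRET emission ratio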)
# Outline: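 Compound effects on IL-6-induced STAT reporter activity were measured in ME-180 cells. After overnight culture, cells were co-treated with 40 pM IL-6 for 5 hrs before beta-lactamase substrate loading at room temperature.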
# [12] = target: Mitogen-activated protein kinase 10 (Mus musculus) (UniProt Q61831); test: JNK3 AlphaScreen Assay (AID 530; active means well fitted curve in either direction with a large enough effect, not every such curve was filed as active;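 further: kinase came from lysate of stimulated human HepG2 cells; signal reports phosphorylation of biotinylated GST-cJun 1-79 at Ser73 with 10 µM ATP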)
# Outline: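 Phosphorylation of biotinylated GST-cJun(1-79) at Ser73 is measured by AlphaScreen proximity luminescence. Enzyme is JNK3 in HepG2 lysates activated with interleukin-1beta and tumor necrosis factor alpha; ATP is 10 uM final.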
# [13] = target: 3',5'-cyclic-AMP phosphodiesterase 4B (Homo sapiens) (UniProt Q07343); test: qHTS Assay for Inhibitors of PDE-IV (AID 607; active means well fitted activation curve with a large enough effect in the main read-out, with a control signal flat, not every such curve was filed as active)
# Outline: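 ACTOne HEK293 cells carry a modified cAMP-gated CNG channel and express endogenous PDE4; plated 1000 cells/well, compounds up to 22.9 uM final. Membrane-potential dye fluorescence (ex 535/em 590) was read; parental cells received 10 uM forskolin + 100 uM RO 20-1724.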
# [14] = target: Guanine nucleotide-binding protein G(i) subunit alpha-1 (Homo sapiens) (UniProt P63096); test: qHTS Assay for Inhibitors of RGS12 GoLoco Motif Activity (Green Fluorophore) (AID 879);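 further: negative values mean loss of peptide binding seen as reduced polarization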
# Outline: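 A drop in FITC polarization marked displacement of the FITC-tagged RGS12 GoLoco peptide (10 nM) from Gαi1 (50 nM). Compounds were incubated 10 min at room temperature in Tris pH 7.5 buffer containing 150 mM NaCl, 0.1 mM GDP and 0.05% NP40; unlabeled peptide titration served as control.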
# [15] = target: Pyruvate kinase (Leishmania mexicana) (UniProt Q27686); test: qHTS Validation Assay for Inhibitors of Leishmania Mexicana Pyruvate Kinase (AID 945)
# Outline: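 Mutant LmPYK (E451W), 0.2 nM, plus 0.5 mM PEP and 0.1 mM ADP in 50 mM imidazole pH 7.2 containing 0.01% Tween 20 and 0.05% BSA. Incubated 1 h at room temperature; luminescence via PKLight, normalized to DMSO.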
# [16] = target: Pyruvate kinase PKM (Homo sapiens) (UniProt P14618); test: qHTS Assay for Activators of Human Muscle Pyruvate Kinase (AID 954; active means well fitted curve in the direction sought with a large enough effect, not every such curve was filed as active)
# Outline: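 A coupled luminescent readout tracked ATP made from ADP by purified PKM2. Final conditions included 0.1 nM enzyme, PEP and ADP at 0.5 and 0.1 mM, pH 7.2 imidazole buffer with BSA, and a one-hour room-temperature reaction.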
# [17] = target: Alpha-galactosidase A (Homo sapiens) (UniProt P06280); test: Counterscreen for Glucocerebrosidase Inhibitors: qHTS Assay for Human alpha-Galactosidase at pH 4.5 (AID 992)
# Outline: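 Citrate buffer pH 4.5, Tween-20 0.005%. Enzyme 2 nM, substrate 80 uM, 20 min RT. Stop pH 10. Fluorescence Ex 365/Em 440. AC50 by Hill fit.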
# [18] = target: alpha-glucosidase (Oryza sativa, rice) (UniProt Q653V4); test: Counterscreen for Glucocerebrosidase Inhibitors: qHTS Assay for Rice alpha-Glucosidase at pH 5.0 (AID 997)
# Outline: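 Endpoint fluorogenic assay at pH 5.0: compounds (0.7 nM to 77 uM) titrated against 4 nM rice enzyme and 400 uM 4-MU-alpha-glucoside for 20 min at room temperature; NaOH/glycine stop, read ex 365/em 440 nm, Hill-fitted AC50.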
# [19] = target: Cytochrome P450 3A4 (Homo sapiens) (UniProt P08684); test: qHTS Assay for Activators of Cytochrome P450 3A4 (AID 885); further: nearly all actives have a fitted effect of over 65% in size
# Outline: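 CYP3A4 activity: Luciferin-PPXE O-dealkylation, 25uM substrate, 200mM KPO4, RT throughout. Read-out is luciferase luminescence; higher values reflect activation.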
# [20] = target: Cytochrome P450 2D6 (Homo sapiens) (UniProt P10635); test: qHTS Assay for Inhibitors and Substrates of Cytochrome P450 2D6 (AID 891); further: potency means the concentration at half of the fitted maximal effect; nearly all actives have a fitted effect of over 60% in size
# Outline: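 Luminescent read-out of luciferin formed by 5 nM human CYP2D6 demethylating 30 uM Luciferin-ME EGE (Km level) over 60 min at room temperature after NADPH regeneration addition. Data normalized to full inhibition by 1.43 uM quinidine.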
# [21] = measured here: cell count channel max response
# [22] = measured here: lipid channel max response
# Sequence of Ubiquitin carboxyl-terminal hydrolase 1 (Homo sapiens) (O94782 whole entry, looked up): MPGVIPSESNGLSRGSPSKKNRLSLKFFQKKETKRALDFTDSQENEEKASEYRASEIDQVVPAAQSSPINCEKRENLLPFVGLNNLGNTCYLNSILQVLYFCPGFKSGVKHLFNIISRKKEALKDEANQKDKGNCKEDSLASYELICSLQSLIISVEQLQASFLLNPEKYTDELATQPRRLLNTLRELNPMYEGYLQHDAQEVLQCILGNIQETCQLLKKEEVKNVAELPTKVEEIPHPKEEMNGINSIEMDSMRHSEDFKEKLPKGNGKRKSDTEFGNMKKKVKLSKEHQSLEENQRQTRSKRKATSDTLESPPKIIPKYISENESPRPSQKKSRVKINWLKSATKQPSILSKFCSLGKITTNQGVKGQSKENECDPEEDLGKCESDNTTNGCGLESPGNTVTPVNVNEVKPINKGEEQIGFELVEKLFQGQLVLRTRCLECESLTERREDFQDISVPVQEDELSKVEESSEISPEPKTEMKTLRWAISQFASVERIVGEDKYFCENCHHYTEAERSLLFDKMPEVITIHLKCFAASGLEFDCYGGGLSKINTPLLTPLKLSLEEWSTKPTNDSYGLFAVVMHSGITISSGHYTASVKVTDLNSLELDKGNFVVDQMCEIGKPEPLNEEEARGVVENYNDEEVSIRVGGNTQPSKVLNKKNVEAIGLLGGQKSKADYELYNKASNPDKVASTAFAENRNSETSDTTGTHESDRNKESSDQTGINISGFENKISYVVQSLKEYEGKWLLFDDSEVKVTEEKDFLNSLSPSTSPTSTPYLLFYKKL
# Sequence of Cytochrome P450 1A2 (Homo sapiens) (P05177 whole entry, looked up): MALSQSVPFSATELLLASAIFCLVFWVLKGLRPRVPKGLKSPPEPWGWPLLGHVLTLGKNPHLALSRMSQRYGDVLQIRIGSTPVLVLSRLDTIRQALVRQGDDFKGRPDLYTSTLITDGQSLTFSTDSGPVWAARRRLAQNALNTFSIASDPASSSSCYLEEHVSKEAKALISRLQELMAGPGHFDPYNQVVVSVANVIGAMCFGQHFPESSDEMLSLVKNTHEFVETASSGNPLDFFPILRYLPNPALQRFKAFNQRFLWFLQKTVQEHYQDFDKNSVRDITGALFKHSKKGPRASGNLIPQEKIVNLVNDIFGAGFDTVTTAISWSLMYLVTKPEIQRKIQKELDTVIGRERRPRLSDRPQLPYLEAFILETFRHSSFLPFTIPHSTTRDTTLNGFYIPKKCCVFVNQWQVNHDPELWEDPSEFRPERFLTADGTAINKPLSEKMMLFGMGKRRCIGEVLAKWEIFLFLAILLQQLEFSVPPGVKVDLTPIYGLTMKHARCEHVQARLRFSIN
# Sequence of 3',5'-cyclic-AMP phosphodiesterase 4B (Homo sapiens) (Q07343 whole entry, looked up): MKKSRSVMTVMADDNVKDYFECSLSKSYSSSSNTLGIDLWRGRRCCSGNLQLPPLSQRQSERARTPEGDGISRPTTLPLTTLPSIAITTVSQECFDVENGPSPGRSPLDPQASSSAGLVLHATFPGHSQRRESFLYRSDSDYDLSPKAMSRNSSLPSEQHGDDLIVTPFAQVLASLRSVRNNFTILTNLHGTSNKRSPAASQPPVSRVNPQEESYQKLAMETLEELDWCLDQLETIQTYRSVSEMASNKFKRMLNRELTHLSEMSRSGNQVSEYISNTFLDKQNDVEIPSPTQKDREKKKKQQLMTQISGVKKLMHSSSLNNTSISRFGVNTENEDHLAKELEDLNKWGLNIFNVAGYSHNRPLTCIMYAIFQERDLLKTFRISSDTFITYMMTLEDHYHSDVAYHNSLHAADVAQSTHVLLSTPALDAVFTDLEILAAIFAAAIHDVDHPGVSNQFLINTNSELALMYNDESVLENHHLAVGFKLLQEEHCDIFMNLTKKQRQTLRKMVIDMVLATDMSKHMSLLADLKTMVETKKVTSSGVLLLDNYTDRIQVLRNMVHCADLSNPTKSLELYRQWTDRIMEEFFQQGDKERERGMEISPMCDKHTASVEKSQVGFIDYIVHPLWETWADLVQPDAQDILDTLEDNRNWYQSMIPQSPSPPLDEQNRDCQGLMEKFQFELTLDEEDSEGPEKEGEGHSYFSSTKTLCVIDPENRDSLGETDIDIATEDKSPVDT
# Sequence of Glucocorticoid receptor (Homo sapiens) (P04150 whole entry, looked up, the tested form may be a part): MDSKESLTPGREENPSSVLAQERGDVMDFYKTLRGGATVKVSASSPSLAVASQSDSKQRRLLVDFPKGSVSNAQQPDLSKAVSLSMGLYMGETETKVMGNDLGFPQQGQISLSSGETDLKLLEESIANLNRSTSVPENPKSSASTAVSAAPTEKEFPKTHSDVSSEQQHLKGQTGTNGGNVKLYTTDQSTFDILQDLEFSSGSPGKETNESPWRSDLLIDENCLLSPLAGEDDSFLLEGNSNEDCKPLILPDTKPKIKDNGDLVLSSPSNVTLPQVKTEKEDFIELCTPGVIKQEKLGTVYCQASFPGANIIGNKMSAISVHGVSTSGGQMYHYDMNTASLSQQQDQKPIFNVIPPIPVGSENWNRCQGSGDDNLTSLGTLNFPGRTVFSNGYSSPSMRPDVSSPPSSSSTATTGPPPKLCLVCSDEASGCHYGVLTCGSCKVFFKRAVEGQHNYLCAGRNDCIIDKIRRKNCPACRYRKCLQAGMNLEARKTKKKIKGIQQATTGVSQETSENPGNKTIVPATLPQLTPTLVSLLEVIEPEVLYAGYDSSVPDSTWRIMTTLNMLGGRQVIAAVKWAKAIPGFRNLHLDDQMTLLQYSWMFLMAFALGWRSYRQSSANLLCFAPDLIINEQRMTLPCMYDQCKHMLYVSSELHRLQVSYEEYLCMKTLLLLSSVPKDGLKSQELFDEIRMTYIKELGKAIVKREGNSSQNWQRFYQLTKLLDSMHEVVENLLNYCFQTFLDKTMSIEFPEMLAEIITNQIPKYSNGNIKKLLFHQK
# Sequence of DNA dC->dU-editing enzyme APOBEC-3G (Homo sapiens) (Q9HC16 whole entry, looked up): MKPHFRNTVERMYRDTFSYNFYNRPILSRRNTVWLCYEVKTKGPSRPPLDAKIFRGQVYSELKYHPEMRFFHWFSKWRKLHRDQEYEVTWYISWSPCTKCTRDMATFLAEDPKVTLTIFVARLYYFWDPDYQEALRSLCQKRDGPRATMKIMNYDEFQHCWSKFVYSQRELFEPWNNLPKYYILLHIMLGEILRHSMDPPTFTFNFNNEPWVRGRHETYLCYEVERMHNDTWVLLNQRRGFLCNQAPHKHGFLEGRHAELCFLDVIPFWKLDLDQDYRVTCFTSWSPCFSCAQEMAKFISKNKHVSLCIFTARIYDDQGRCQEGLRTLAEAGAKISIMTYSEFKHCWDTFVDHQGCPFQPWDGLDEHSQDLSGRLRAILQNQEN
# Sequence of Cytochrome P450 2D6 (Homo sapiens) (P10635 whole entry, looked up): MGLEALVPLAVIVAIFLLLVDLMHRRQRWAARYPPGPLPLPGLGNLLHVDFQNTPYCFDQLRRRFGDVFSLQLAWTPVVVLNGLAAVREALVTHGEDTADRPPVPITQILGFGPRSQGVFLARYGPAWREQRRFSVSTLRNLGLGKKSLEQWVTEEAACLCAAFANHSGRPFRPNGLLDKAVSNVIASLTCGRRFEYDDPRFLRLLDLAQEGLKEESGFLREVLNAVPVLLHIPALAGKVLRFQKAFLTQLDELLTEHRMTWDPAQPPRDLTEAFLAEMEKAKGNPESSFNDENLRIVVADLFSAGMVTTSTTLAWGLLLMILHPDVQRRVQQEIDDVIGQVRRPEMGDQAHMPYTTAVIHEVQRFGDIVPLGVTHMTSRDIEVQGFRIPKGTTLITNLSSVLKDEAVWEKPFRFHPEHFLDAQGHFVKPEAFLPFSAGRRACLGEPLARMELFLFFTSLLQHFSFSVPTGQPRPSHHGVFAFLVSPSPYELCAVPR
# Sequence of Cytochrome P450 3A4 (Homo sapiens) (P08684 whole entry, looked up): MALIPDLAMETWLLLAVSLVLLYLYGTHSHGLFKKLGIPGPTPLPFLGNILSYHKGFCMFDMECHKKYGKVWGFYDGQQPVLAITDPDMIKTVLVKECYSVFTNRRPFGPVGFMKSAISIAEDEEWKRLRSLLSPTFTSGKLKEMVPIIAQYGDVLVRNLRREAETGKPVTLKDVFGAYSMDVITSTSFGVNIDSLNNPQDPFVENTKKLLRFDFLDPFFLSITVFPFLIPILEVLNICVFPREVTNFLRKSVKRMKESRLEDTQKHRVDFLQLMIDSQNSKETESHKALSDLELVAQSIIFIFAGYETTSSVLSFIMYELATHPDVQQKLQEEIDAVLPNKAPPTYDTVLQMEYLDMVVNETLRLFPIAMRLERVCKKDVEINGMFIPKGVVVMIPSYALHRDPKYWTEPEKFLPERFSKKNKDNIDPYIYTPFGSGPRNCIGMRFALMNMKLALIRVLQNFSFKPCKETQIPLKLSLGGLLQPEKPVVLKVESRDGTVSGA
# Sequence of Pyruvate kinase (Leishmania mexicana) (Q27686 2-499 E452W): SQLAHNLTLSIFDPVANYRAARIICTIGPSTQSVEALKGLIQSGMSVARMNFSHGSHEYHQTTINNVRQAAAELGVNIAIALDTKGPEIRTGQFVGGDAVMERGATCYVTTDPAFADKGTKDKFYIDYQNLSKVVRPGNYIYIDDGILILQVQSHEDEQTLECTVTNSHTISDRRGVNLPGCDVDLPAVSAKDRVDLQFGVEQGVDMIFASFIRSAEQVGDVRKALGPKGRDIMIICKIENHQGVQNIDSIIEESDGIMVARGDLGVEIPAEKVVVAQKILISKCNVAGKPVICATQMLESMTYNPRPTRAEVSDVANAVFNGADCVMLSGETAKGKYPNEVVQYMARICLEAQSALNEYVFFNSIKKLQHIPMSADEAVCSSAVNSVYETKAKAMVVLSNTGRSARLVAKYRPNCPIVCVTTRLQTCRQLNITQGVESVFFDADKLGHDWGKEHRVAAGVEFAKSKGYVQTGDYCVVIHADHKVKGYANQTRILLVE
compound,measurement,setting,value
CN1Cc2ccccc2[C@@H]2c3cccc4[nH]cc(c34)C[C@H]21,Potency,[1],> 46 µM (inactive)
same,Potency,[2],> 46 µM (inactive)
same,Potency,[3],26.6 µM (active)
same,Potency,[4],inactive
same,Potency,[5],inactive
c1cncc(C2CCCCN2)c1 (stereo not drawn),"activity change, negative = inhibition",[6]; at 57.5 µM (top of the series),4.14% (inactive)
same,max response,[6]; [21],15%
same,max response,[6]; [22],20.8%
same,Potency,[7],inactive
same,Potency,[4],inactive
same,Potency,[5],inactive
Cc1o[nH]c(=O)c1C[C@H](N)C(=O)O,outcome,[8],inactive
same,Potency,[9],inactive and 31.6 µM (active)
same,"activity change, negative = inhibition",[10]; at 38 µM (top of the series),-2.02% (inactive)
same,outcome,[11],inactive
same,Potency,[1],> 46 µM (inactive)
same,Potency,[2],> 46 µM (inactive)
same,outcome,[12],inactive
same,Potency,[13],inactive
same,outcome,[14],inactive
same,outcome,[15],inactive
same,outcome,[16],inactive
same,outcome,[17],inactive
same,outcome,[18],inactive
same,"activity change, negative = inhibition",[6]; at 57.5 µM (top of the series),5.07% (inactive) and 0.872% (inactive) and 1.49% (inactive)
same,max response,[6]; [21],9.71% and 20.6% and -4.26%
same,max response,[6]; [22],15.4% and 23.1% and -1.44%
same,Potency,[3],inactive
same,Potency,[4],inactive
same,Potency,[5],inactive
C[C@]12N[C@@H](Cc3ccccc31)c1ccccc12,outcome,[8],inactive
same,Potency,[9],inactive
same,"activity change, negative = inhibition",[10]; at 17.2 µM (top of the series),-0.0371% (inactive) and -7.29% (inactive)
same,outcome,[11],inactive
same,outcome,[12],inactive
same,Potency,[13],inactive
same,Potency,[19],inactive
same,Potency,[20],79.4 nM (active) and 5.01 µM (active)
same,"activity change, negative = inhibition",[6]; at 25.7 µM (top of the series),1.12% (inactive) and -0.257% (inactive)
same,"activity change, negative = inhibition",[6]; at 57.5 µM (top of the series),2.32% (inactive) and -0.0802% (inactive)
same,max response,[6]; [21],11.5% [middle of 4 runs]
same,max response,[6]; [22],12.1% [middle of 4 runs]
same,Potency,[7],inactive
same,Potency,[3],inactive
same,Potency,[4],inactive
same,Potency,[5],inactive
O=C(O)[C@H]1[C@H]2CN[C@H](C(=O)O)[C@H]21,Potency,[9],31.6 µM (active)
same,Potency,[1],> 46 µM (inactive)
same,Potency,[2],> 46 µM (inactive)
same,outcome,[12],inactive
same,Potency,[13],inactive
same,"activity change, negative = inhibition",[6]; at 57.5 µM (top of the series),-5.1% (inactive)
same,max response,[6]; [21],-11.8%
same,max response,[6]; [22],-16.1%
same,Potency,[3],inactive
same,Potency,[4],inactive
same,Potency,[5],inactive
O=C(O)Cc1cccnc1C(=O)O,Potency,[1],> 46 µM (inactive)
same,Potency,[2],> 46 µM (inactive)
same,outcome,[12],inactive
same,"activity change, negative = inhibition",[6]; at 57.5 µM (top of the series),3.53% (inactive)
same,max response,[6]; [21],-8.51%
same,max response,[6]; [22],-2.88%
same,Potency,[7],inactive
same,Potency,[3],inactive
same,Potency,[4],inactive
same,Potency,[5],inactive
CCN1C[C@]2(C)CC[C@H](O)[C@@]34C5C[C@@H]6[C@@H](OC)C[C@@](O)(C5[C@H]6O)[C@@H](CC23)[C@@H]14 (stereo partly drawn),"activity change, negative = inhibition",[6]; at 57.5 µM (top of the series),1.68% (inactive)
same,max response,[6]; [21],-11.5%
same,max response,[6]; [22],-11%
same,Potency,[3],inactive
same,Potency,[4],inactive
same,Potency,[5],inactive
